Measurements: PubChem BioAssay (NCI)
Compounds without any hit were thinned out: in the full panel of roughly 83,000, 20% have a hit.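 Negative percent growth values reflect cell death: -40 means 40% of the cells present at the start died, and -100 means all died.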 Activity calls are given as the source filed them. Rule for the calls: active = growth percent below 10; inactive = the rest.

System: A498 renal
Experiment: NCI-60 one-dose screen, 48 h (100 = growth as untreated, 0 = no growth, -100 = all killed)
Details: 10 µM

| SMILES | growth |
| --- | --- |
| COc1ccc(C(O)c2ccccc2)cc1 (configuration not stated) | 102% (inactive) |
| CC1CC(O)C2C3(C)CCCC2(COC3=O)C12CCC1(CCOC1=O)O2 (configuration not stated) | 71% (inactive) |
| c1ccc2c(c1)Sc1ccccc1S2 | 94.3% (inactive) |
| Cc1ncc(C#N)c(N)n1 | 87.1% (inactive) |
| CC(=O)Nc1cccc(Cl)c1C | 93.3% (inactive) |
| NCCCN | 114% (inactive) |
| CCCC(C)OCC(=O)O (configuration not stated) | 103% (inactive) |
| C#CC(C(C)C)N(CCO)CCCC (configuration not stated) | 88.8% (inactive) |
| O=C(O)/C=C/c1ccc2c(c1)CCC2 | 111% (inactive) |
| CC1(C(=O)O)NC(C(=O)O)Cc2c1[nH]c1ccccc21 (configuration not stated) | 91.8% (inactive) |
| COc1cc(C2c3cc4c(cc3C3OC(=O)C2C3CO)OCO4)cc(OC)c1OC (configuration not stated) | -7.83% (active) |
| O=[N+]([O-])c1ccc(/C=C/C=C/c2ccccc2)c(Cl)c1 | 88.9% (inactive) |
| COc1ccc(-c2cc3c(nn2)-c2ccccc2C3=O)cc1 | 102% (inactive) |
| COc1cccc(/C=N/NC(=S)NC2CC3CCC2C3)c1O (configuration not stated) | 51.9% (inactive) |
| CCN(CC)CCCC(C)Nc1ccnc(/C=C/c2ccc(Cl)cc2)c1 (configuration not stated) | 22.2% (inactive) |
| CC(=O)C1CCCCC1 | 99.1% (inactive) |
| CC(=O)OCCO | 109% (inactive) |
| O=C(/C=C/C(=O)c1ccccc1)c1ccccc1 | 85.2% (inactive) |
| CC(=O)OCC1OC(OC2=C(CC=C(C)C)C(=O)c3ccccc3C2=O)C(OC(C)=O)C(OC(C)=O)C1OC(C)=O (configuration not stated) | 22.6% (inactive) |

| SMILES | growth |
| --- | --- |
| O=C(/C(=N/O)c1ccccc1)c1ccccc1 | 91.5% (inactive) |
| c1ccc(/C(=N\N=C(/c2ccccc2)c2cccs2)c2cccs2)cc1 | 102% (inactive) |
| CC(C)=NNC(N)=S | 97.8% (inactive) |
| CCn1c(=O)n(C)c2c(=O)n(C)c(=O)n(C)c21 | 91.7% (inactive) |
| Cc1cccc(CO)c1 | 108% (inactive) |
| O=C(O)c1cccc([N+](=O)[O-])c1 | 102% (inactive) |
| O=C(O)COCC(=O)O | 110% (inactive) |
| O/N=C/c1ccc(O)cc1O | 85.9% (inactive) |
| CCOC(=O)C(O)C(O)C(=O)OCC (configuration not stated) | 101% (inactive) |
| O=C(O)CCCC(=O)O | 109% (inactive) |
| C=C[Si](OC(C)=O)(OC(C)=O)OC(C)=O | 94.2% (inactive) |
| O=C1C=C(Nc2ccc([N+](=O)[O-])cc2)c2ccccc2C1=O | 40.6% (inactive) |
| CCN1C(=O)/C(=C/C=C/N(C)c2ccccc2)SC1=S | 92.8% (inactive) |
| CC(=O)Cc1ccc(-c2ccccc2)cc1 | 89% (inactive) |
| O=P(O)(O)OCC(O)CO (configuration not stated) | 108% (inactive) |
| Cc1ccc(C(O)C2CC2)cc1 (configuration not stated) | 87.5% (inactive) |
| c1cc[n+](C2c3ccccc3C([n+]3ccccc3)c3ccccc32)cc1 (configuration not stated) | 94.9% (inactive) |
| O=S(=O)(Cc1ccccc1)c1ccccc1 | 101% (inactive) |
